Most compounds without a hit are left out; they make up all but 2.6% or so of the library.
PAFAH2 inh: PAFAH2 enzyme inhibitors, primary screen, biochemical, fluorescence polarization, human | Platelet-activating factor acetylhydrolase 2, cytoplasmic (Homo sapiens), Q99487 | recombinant PAFAH2, FP-rhodamine activity probe | inhibition, % at 3.39 µM | 340,000 tested, 0.99% active | AID 492956, 2010;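 active means inhibition above the mean over all tested compounds plus 3 SD, cut at about 30% in these data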;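 further: inhibitors block probe labeling of enzyme so polarization drops; 0% = enzyme with DMSO and 100% = wells lacking PAFAH2 protein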
PKA-R2B act: activators of PKA-R2B holoenzyme, primary screen, biochemical, fluorescence polarization, Cy5-IP20, human. PKA-R2B holoenzyme dissociation; R2B truncated from residue 108, S112A mutant; 0% DMSO only, 100% 113 µM cGMP. activation, % at 11.4 µM. 340,000 tested, 0.079% active;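 active means activation above a cutoff set at the mean over all compounds plus 3 SD, cut at about 18% in these data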;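 further: higher means more holoenzyme dissociation and a rise in polarization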
PKA-R1A activ: activators of PKA-R1A holoenzyme, primary screen, biochemical, fluorescence polarization, Cy5-IP20, bovine R1A, mouse PKAc; AID 504707, 2011; PKA-R1A dissociation; scaled: DMSO 0%, 113 µM cGMP 100%; activation, % at 11.4 µM; 340,000 tested, 0.083% active; cAMP-dependent protein kinase type I-alpha regulatory subunit (Bos taurus) + …;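 active means percent activation above the mean of all tested compounds plus 3 SD, cut at about 19% in these data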;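 further: higher means more PKAc released from R1A so a rise in polarization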
PAFAH1B3 FP inh: PAFAH1B3 enzyme inhibitors, primary screen, biochemical, fluorescence polarization, human; 340,000 tested, 0.28% active; Platelet-activating factor acetylhydrolase IB subunit alpha1 (Homo sapiens), Q15102; inhibition, % at 3.39 µM; recombinant PAFAH1B3, FP-rhodamine probe;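 active means inhibition above the screen-wide average of all tested compounds plus 3 SD, cut at about 25% in these data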;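 further: 0% = enzyme with DMSO only and 100% = wells lacking PAFAH1B3 protein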
Target sequence (Q15102 whole entry, looked up): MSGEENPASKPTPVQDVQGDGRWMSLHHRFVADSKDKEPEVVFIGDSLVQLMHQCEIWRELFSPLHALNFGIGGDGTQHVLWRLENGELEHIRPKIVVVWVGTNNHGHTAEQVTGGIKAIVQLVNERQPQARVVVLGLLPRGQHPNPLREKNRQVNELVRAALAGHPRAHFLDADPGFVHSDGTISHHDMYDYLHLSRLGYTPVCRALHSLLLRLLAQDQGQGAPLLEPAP
PAFAH1B2 FP inh: PAFAH1B2 enzyme inhibitors, primary screen, biochemical, fluorescence polarization, human; Platelet-activating factor acetylhydrolase IB subunit alpha2 (Homo sapiens), P68402; recombinant PAFAH1B2, FP-rhodamine activity probe; inhibition, % at 3.39 µM; 340,000 tested, 1.2% active; AID 492953, 2010;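 active means inhibition above the mean of all tested compounds plus 3 SD, cut at about 24% in these data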;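 further: 0% = enzyme with DMSO and 100% = wells lacking PAFAH1B2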
Target sequence (P68402 whole entry, looked up): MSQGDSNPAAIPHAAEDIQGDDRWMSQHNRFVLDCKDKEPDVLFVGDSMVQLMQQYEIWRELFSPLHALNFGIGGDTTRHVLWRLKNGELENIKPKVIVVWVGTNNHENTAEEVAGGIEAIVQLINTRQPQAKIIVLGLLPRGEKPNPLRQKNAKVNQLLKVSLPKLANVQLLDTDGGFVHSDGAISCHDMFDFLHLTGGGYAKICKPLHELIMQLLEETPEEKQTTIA
pPAFAH FP inh: pPAFAH enzyme inhibitors, primary screen, biochemical, fluorescence polarization, human | 330,000 tested, 1.5% active | AID 463082, 2010 | Platelet-activating factor acetylhydrolase (Homo sapiens), Q13093 | inhibition, % at 3.39 µM | recombinant pPAFAH, FP-rhodamine probe fluorescence polarization;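 active means inhibition above the mean inhibition across the screen plus 3 SD, cut at about 25% in these data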;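 further: inhibitors block binding of the rhodamine activity-based probe so polarization drops; 0% = enzyme with DMSO and 100% = wells lacking pPAFAH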
* hit, by the source's call; . = no result shown.

SMILES	PAFAH2 inh	PKA-R2B act	PKA-R1A activ	PAFAH1B3 FP inh	PAFAH1B2 FP inh	pPAFAH FP inh
NS(=O)(=O)c1ccc(CNC(=O)c2cc(S(=O)(=O)N3CCOCC3)c(Cl)cc2Cl)cc1	-1	-15	-16	5	3	.
CCCn1c(=O)c(C(=O)NNC(=O)c2ccccc2Cl)c(O)c2ccccc21	0	5	-5	2	3	4
O=C1OC(Nc2ncccn2)c2ccccc21 (stereo not drawn)	4	-9	-2	-2	4	-5
Cc1nn(CC(=O)N(C)C2(C#N)CCCCC2)c(C)c1[N+](=O)[O-]	3	10	13	22	6	1
Cc1nnc(SCc2ccc(Cl)cc2Cl)[nH]c1=O	12	-7	-9	6	27*	21
Cc1ccc(-c2cc(C(=O)O)c3cc(Br)ccc3n2)o1	12	-15	-10	10	23	28*
CC[C@]12c3[nH]c4cc(CCC(=O)N(C)C)ccc4c3CCN1C(=O)[C@@H](CC(=O)NCCN1CCOCC1)C[C@@H]2C(=O)N1CCN(C(=O)C2CC2)CC1	3	-4	-11	3	3	5
Cc1cc(C(=O)N/N=C2\CC(=O)c3ccccc32)c(C)n1-c1ccccc1	5	1	-3	5	6	31*
COc1ccc(NC(=S)N2CCC(c3nc4ccc(Cl)cc4[nH]3)CC2)c(OC)c1	-6	11	-7	7	-3	31*
CN(c1cccc(NC(=O)CSc2ccc(Cl)cc2)c1)S(C)(=O)=O	10	5	6	-1	49*	29*
CC(C)NS(=O)(=O)c1ccc(NC(=O)C(C)OC(=O)CCC2CCCC2)cc1 (stereo not drawn)	2	-8	5	12	-3	21
CCC(C)C(NC(=O)OCc1ccccc1)C(=O)OCN1C(=O)c2ccccc2C1=O (stereo not drawn)	13	3	0	4	-4	33*
Cc1ccc(NC(=O)CCCCCN2C(=O)[C@@H]3Cc4ccccc4CN3C2=O)cc1	9	-10	6	7	28*	3
O=C(COC(=O)c1ccccn1)NC12CC3CC(CC(C3)C1)C2	0	3	5	6	7	3
CSCCC(NC(=O)c1ccco1)C(=O)NCCc1ccc(Cl)cc1 (stereo not drawn)	2	-4	-9	10	28*	6
CCOC(=O)CN1CCC(c2cc(-c3ccc(Cl)cc3)n[nH]2)CC1	-1	-5	-2	7	1	31*
CC(NC(=O)COC(=O)C1=COCCO1)C12CC3CC(CC(C3)C1)C2 (stereo not drawn)	52*	-6	-2	-6	25*	4
O=c1cc(C=NNc2ccc([N+](=O)[O-])cc2)[nH]c(=O)[nH]1	1	-7	0	11	4	.
O=C(O)CN=C(NS(=O)(=O)c1ccc(Cl)cc1)c1ccc(F)cc1	10	-1	-3	8	5	1
COc1cccc(CN(C)C(=O)c2cc(S(=O)(=O)NC3CCCCC3)ccc2C)c1	10	3	1	-1	7	34*
O=C(O)CN1C(=O)/C(=C\c2cc([N+](=O)[O-])ccc2OCc2ccccc2Cl)SC1=S	25	-9	-12	12	7	45*
O=C(Nc1ccncc1)C1(c2ccccc2)CCCC1	3	-3	-10	4	27*	-1
CC(C(=O)NCCS(=O)(=O)c1ccc(Cl)cc1)S(=O)(=O)c1ccc(Cl)cc1 (stereo not drawn)	5	0	2	9	14	0
COc1ccccc1N1C(=O)c2ccc(C(=O)Nc3ccccc3O)cc2C1=O	2	6	-2	3	2	1
CCCN(CC(=O)Nc1cc(Cl)ccc1Cl)C(=O)c1ccc(N2CCCC2=O)cc1	10	-9	-2	4	6	4
SMILES	PAFAH2 inh	PKA-R2B act	PKA-R1A activ	PAFAH1B3 FP inh	PAFAH1B2 FP inh	pPAFAH FP inh
CC(C)(C)c1nc2scc(-c3ccc(Br)cc3)c2c(=O)o1	5	5	-3	11	0	1
CCC(C)NS(=O)(=O)c1ccc(OCC(=O)N2CCCC2)cc1 (stereo not drawn)	3	-1	-8	2	-3	27*
N#Cc1c(-c2ccccc2)nc(SCC(=O)Nc2ccc(OC(F)(F)Cl)cc2)[nH]c1=O	-4	-10	9	14	79*	-7
CCN(C(=O)COC(=O)c1ccccc1NCCO)c1cccc2ccccc12	5	7	6	3	-4	3
COC(=O)C(Sc1ccc(Cl)cc1)C1SC(=S)N(Cc2ccccc2)C1=O (stereo not drawn)	.	-1	10	.	.	.
CC(C)[C@@]1(c2ccc(Cl)cc2)ON(c2ccccc2C(F)(F)F)C1=O	.	.	.	.	.	3
CN(CC(=O)Nc1cccc(F)c1)C(=O)CSc1ccccc1F	11	1	-2	14	3	12
CCOc1ccc(NC(=O)CC(=O)Nc2ccc(OCC)cc2)cc1	-1	8	4	9	4	3
Cc1noc(C)c1NC(=O)Nc1ccc2c(c1)C(=O)N([C@H](C)CO)C[C@H](C)[C@@H](CN(C)C(=O)NC(C)C)O2	3	0	-6	7	4	0
COc1cccc(-n2c(CNc3ccc(F)cc3)nnc2SCC(N)=O)c1	2	11	14	2	26*	3
C[C@@H]1CN([C@H](C)CO)C(=O)CCCn2nncc2CO[C@H]1CN(C)Cc1cccc2c1OCCCO2	.	-2	-8	.	.	.
CCCC(C)C(=O)Nc1nc(C)c(-c2csc(Nc3cc(OC)ccc3OC)n2)s1 (stereo not drawn)	-5	-1	14	9	5	28*
CCOc1ncccc1C(=O)OCC(=O)Nc1ccc(C(C)C)cc1	51*	-2	-4	6	-2	30*
CC1(C2CC2)NC(=O)N(CC(=O)Nc2ccc(C(F)(F)F)cc2)C1=O (stereo not drawn)	3	1	-2	8	4	0
O=C(CN1CCN(S(=O)(=O)c2ccc(Br)cc2)CC1)Nc1ccc(F)cc1	6	4	2	1	28*	-2
Cc1nc(NS(=O)(=O)c2ccccc2)sc1NC(=O)Nc1ccc(Cl)cc1	5	8	11	8	4	34*
Cc1sc(-n2c(C)cc(/C=C3\SC(=S)NC3=O)c2C)c(C#N)c1C	15	-2	-13	10	1	31*

High-throughput results: PubChem BioAssay, The Scripps Research Institute Molecular Screening Center
